Bioassay records deposited in PubChem by National Center for Advancing Translational Sciences (NCATS).
Rows were chosen to be rich in hits. Some 2.9% of all compounds tested hit in one or more screens of this group.
HEK293 viab: cell viability loss counter-screen; HEK-293-SNCA-luc viability, GF-AFC fluorescence, 24 h; Potency, µM (top dose mostly 57.1 µM), without a hit: at the highest dose activity change, negative = cytotoxicity, hits mostly cytotoxic; 150,000 compounds, 0.12% hits; AID 1671193;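 further: potency means the concentration at half of the fitted maximal effect; 0% = DMSO-treated cells and -100% = medium-only wells without cells; nearly all actives have a fitted effect of over 30% in size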
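HEK-293-SNCA-luc cells (1500/well) plated 24 h, then exposed 24 h to a dilution series; GF-AFC added 30 min at 37C, fluorescence 405/540 nm; normalised to medium-only and DMSO wells, Hill fit.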
IP6K1 inhibitor: inhibitors of human IP6K1 | AID 1645851 | 140,000 compounds, 0.81% hits | activity change, % (series mostly up to about 58 µM) | IP6K1 kinase, ADP-Glo luminescence, 2 h; active compounds read low; in the data active means activity change below about -25%; further: on the % scale 0 is the no-effect control and ±100 the full control effect
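ADP-Glo luminescence measures ADP made by human IP6K1 during a 2 h RT reaction with ATP/IP6 (mix at 1.3 mM/130 uM); top library doses 57.5 and 19.1 uM final.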
SNCA expr inhib: reduces expression of the alpha-synuclein gene. HEK-293 SNCA-luciferase knock-in, luminescence, 24 h. Potency, µM (top dose mostly 57.2 µM), for the others: top-dose activity change, negative = inhibition, usual class: inhibitors. 140,000 compounds, 0.17% hits. AID 1671194;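 further: potency means the concentration at half of the fitted maximal effect; plate controls were DMSO cells for no effect and cell-free wells for full effect; nearly all actives have a fitted effect of over 45% in size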
KDM5B inh: KDM5B demethylase inhibition. Q9UGL1. KDM5B demethylase, FDH-coupled NADH fluorescence (FDH is formaldehyde dehydrogenase). Potency, µM (series often up to 57.7 µM), most hits filed as inhibitors. 220,000 compounds, 2.6% hits. AID 1347165; further: potency means the concentration at half of the fitted maximal effect; 0% is about no effect; nearly all actives have a fitted effect of over 70% in size
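Inhibition is measured as reduced NADH fluorescence generation from FDH coupling to formaldehyde release. Truncated KDM5BΔAP at 200 nM final acts on H3K4me3 peptide (12.5 µM in substrate mix) in pH 7.5 HEPES buffer with Tween-20, 30 min, room temperature.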
Starred values were filed as active, the others as inactive; [ ] = dose if it differs, or a comment. Unless noted, the call rests on the fitted dose curve; in most records, active means well fitted curve in the direction sought with a large enough effect; inconclusive means small, poorly fitted or top-dose-only effect, or another doubt; inactive means no such curve, though single readings can be large; an effect the other way counts as inactive or inconclusive.

Results for O=C(Nc1ccccc1)N1CCc2c(c3ccccc3n2CC2CC2)C1 ?
HEK293 viab: -17.2%; IP6K1 inhibitor: -1.9; SNCA expr inhib: 14.0%; KDM5B inh: 31.6µM*

How did COc1ccc(-c2noc(-c3nnn4c3COC(c3cccc(OC)c3)C4)n2)cc1 (centres undefined) do in these assays?
HEK293 viab: 8.5%; IP6K1 inhibitor: 5.6; SNCA expr inhib: 11.9%; KDM5B inh: inconclusive

Results for CC(C)c1ccc(CNC(=O)c2noc(-c3ccc4c(c3)OCO4)n2)cc1 ?
HEK293 viab: 18.5%; IP6K1 inhibitor: -6.6; SNCA expr inhib: 96.6%; KDM5B inh: 25.1µM*

How did Cc1noc(C)c1-c1cc2c(c(-c3cnn(C)c3)c1)C(=O)N(C)C2 do in these assays?
HEK293 viab: -6.1%[87.6 µM]; IP6K1 inhibitor: 11.8; SNCA expr inhib: 57.7%[87.6 µM]; KDM5B inh: 39.8µM*

What do the screens show for `CCN1CCN(CCNC(=O)c2cccc3c2CCN3C(=O)Nc2ccc(C)cc2)CC1`?
HEK293 viab: -6.6%; IP6K1 inhibitor: 6.3; SNCA expr inhib: 12.6µM*; KDM5B inh: inactive

Results for CCOC(=O)c1c(C)oc2c(Cl)cc(NS(=O)(=O)c3ccc(Cl)c(C)c3)cc12 ?
HEK293 viab: 0.1%; IP6K1 inhibitor: 21.3; SNCA expr inhib: -3.5%; KDM5B inh: inactive

Results for Cc1cn2nc(-c3nc(C4CCCN(C(=O)c5sccc5C)C4)no3)cc2c(=O)[nH]1 (centres undefined) ?
HEK293 viab: -8.6%; IP6K1 inhibitor: 10.4; SNCA expr inhib: -22.2%; KDM5B inh: 25.1µM*

Results for C[S+](=O)([O-])c1ccc(-c2nccc3c(=O)cc(-c4cccnc4)oc23)cc1 ?
HEK293 viab: 7.2%[87.6 µM]; IP6K1 inhibitor: -23.5; SNCA expr inhib: -5.4%[87.6 µM]; KDM5B inh: 35.5µM*

Results for CCn1nnc2cc(C(=O)OCc3cc(=O)oc4cc(C)ccc34)ccc21 ?
KDM5B inh: inactive

What do the screens show for `COc1nc2ccccc2nc1CCC(=O)N[C@H]1COC[C@H]1Cc1cc(C)no1`?
HEK293 viab: -3.6%; IP6K1 inhibitor: -1.7; SNCA expr inhib: 7.2%; KDM5B inh: 28.2µM*

How did CN(C)CCNC(=O)C1Cn2cccc2C(=O)N1Cc1ccccc1 (centres undefined) do in these assays?
HEK293 viab: -6.3%; IP6K1 inhibitor: -3.4; SNCA expr inhib: -18.4%; KDM5B inh: inconclusive

How did Cc1ccnn1-c1ccc(C(=O)N2CCN(S(=O)(=O)c3ccc(Cl)c(C(F)(F)F)c3)CC2)cc1 do in these assays?
HEK293 viab: -22.4%; IP6K1 inhibitor: 13.2

How did Cc1ccc2c(c1)N(C(=O)N1CCC(C(=O)NCCc3ccccc3)CC1)CC(C)O2 (centres undefined) do in these assays?
HEK293 viab: -11.2%; IP6K1 inhibitor: 7.1; SNCA expr inhib: -2.7%; KDM5B inh: inactive

What do the screens show for `Cc1ccc(C)c(C(=O)NCc2nnc3cc(-c4nc(C5CC5)no4)ccn23)c1`?
HEK293 viab: 0.6%; IP6K1 inhibitor: 32.7; SNCA expr inhib: -17.7%; KDM5B inh: 14.1µM*

What do the screens show for `O=C(NCc1ccco1)[C@@H]1Cc2nc[nH]c2CN1Cc1ccc(Cl)cc1`?
HEK293 viab: -5.1%[87.6 µM]; IP6K1 inhibitor: 9.4; SNCA expr inhib: inconclusive; KDM5B inh: inconclusive

What do the screens show for `Cc1[nH]cnc1CN1CCNc2cc(-c3ccccc3)ncc2C1`?
HEK293 viab: -5.9%[87.6 µM]; IP6K1 inhibitor: -3.5; SNCA expr inhib: inconclusive; KDM5B inh: 31.6µM*

What do the screens show for `COc1ccc(-c2cnc3n[nH]c(-c4ccc(F)cc4C)c3n2)cc1OC`?
HEK293 viab: 8.1%[87.6 µM]; IP6K1 inhibitor: 16.7; SNCA expr inhib: -14.6%[87.6 µM]; KDM5B inh: 31.6µM*

How did Cn1c2c(c3cc(F)ccc31)CN(C(=O)Nc1cccc(F)c1)CC2 do in these assays?
HEK293 viab: -12.2%; IP6K1 inhibitor: -3.7; SNCA expr inhib: 58.0%; KDM5B inh: inconclusive

What do the screens show for `Cc1cn2nc(C(=O)NCc3ccc(F)cc3)cc2c(N(C)Cc2ccccc2)n1`?
HEK293 viab: -20.1%; IP6K1 inhibitor: 11.4; SNCA expr inhib: -20.4%; KDM5B inh: 25.1µM*

What do the screens show for `O=C1N(c2ccccc2)c2ccccc2C12CCN(CC1CC1)C2` (centres undefined)?
HEK293 viab: -7.4%; IP6K1 inhibitor: -12.2; SNCA expr inhib: inconclusive; KDM5B inh: inactive

What do the screens show for `O=c1cc(-c2cccnc2)oc2c(NCc3ccc(F)cc3)nccc12`?
HEK293 viab: 11.3%[87.6 µM]; IP6K1 inhibitor: 70.8; SNCA expr inhib: 28.4%[87.6 µM]; KDM5B inh: inactive

How did Cc1cn2nc(C(=O)NCc3cccc(Cl)c3)cc2c(N(C)Cc2ccccc2)n1 do in these assays?
HEK293 viab: -4.2%; IP6K1 inhibitor: -6.4; SNCA expr inhib: 2.5%; KDM5B inh: 25.1µM*

What do the screens show for `CCOc1ccc(C2Cn3nnc(-c4nc(-c5cccc(Cl)c5)no4)c3CO2)cc1` (centres undefined)?
HEK293 viab: -8.0%; IP6K1 inhibitor: -1.5; SNCA expr inhib: -9.0%; KDM5B inh: inactive

What do the screens show for `COC(=O)[C@@H]1Cc2nc[nH]c2CN1Cc1ccc(Cl)cc1`?
HEK293 viab: -0.7%[87.6 µM]; IP6K1 inhibitor: 0.9; SNCA expr inhib: -13.6%[87.6 µM]; KDM5B inh: 31.6µM*

What do the screens show for `COc1ccc(-c2cn(C)c(=O)n3cc(CN4CCNC(=O)C4)nc23)cc1`?
HEK293 viab: -5.6%[87.6 µM]; IP6K1 inhibitor: -5.1; SNCA expr inhib: 3.8%[87.6 µM]; KDM5B inh: 28.2µM*

What do the screens show for `COCc1ccc2c(c1)c(OC(C)(C)C(=O)NCC1CC1)nn2Cc1ccccc1`?
HEK293 viab: -8.3%[87.6 µM]; IP6K1 inhibitor: 10.3; SNCA expr inhib: -26.9%[87.6 µM]; KDM5B inh: 31.6µM*

How did Cc1cccc(-c2noc([C@@H]3Cc4nc[nH]c4CN3Cc3ccc(C(=O)O)cc3)n2)c1 do in these assays?
HEK293 viab: 2.7%[87.6 µM]; IP6K1 inhibitor: -8.5; SNCA expr inhib: inconclusive; KDM5B inh: 31.6µM*

How did CN(C)CC(=O)Nc1ccc(OC2CCN(C)CC2)nc1 do in these assays?
HEK293 viab: -18.0%; IP6K1 inhibitor: 4.1; SNCA expr inhib: -24.3%; KDM5B inh: inactive

Results for COCCOc1ncccc1-c1noc([C@@H]2CCCN2Cc2ccc(C(=O)O)cc2)n1 ?
HEK293 viab: -1.9%[87.6 µM]; IP6K1 inhibitor: -2.4; SNCA expr inhib: -4.6%[87.6 µM]; KDM5B inh: inconclusive

Results for COc1ccc(S(=O)(=O)NCC(c2ccco2)N2CCN(c3ccc(F)cc3)CC2)cc1C (centres undefined) ?
HEK293 viab: -8.2%; IP6K1 inhibitor: 0.1; SNCA expr inhib: -26.2%; KDM5B inh: inconclusive

Results for O=C(c1cc(-c2ccccc2)on1)N(Cc1ccco1)Cc1ccccc1F ?
KDM5B inh: inactive

How did CCc1ccc(NC(=O)CN2C(=O)NC3(CCOCC3)C2=O)cc1 do in these assays?
HEK293 viab: 6.7%; IP6K1 inhibitor: 33.5; SNCA expr inhib: 6.1%; KDM5B inh: inactive

What do the screens show for `Cc1nc(CN2C[C@H](C(=O)NCCOc3ccccc3)C[C@@H]2c2ccc(F)cc2)cs1`?
HEK293 viab: -28.9%[87.6 µM]; IP6K1 inhibitor: -2.7; SNCA expr inhib: -28.8%[87.6 µM]; KDM5B inh: inconclusive

What do the screens show for `Cc1noc(-c2cccc(F)c2)c1C(=O)NCCCc1ccccc1`?
HEK293 viab: -13.2%; IP6K1 inhibitor: 13.3; SNCA expr inhib: -27.7%; KDM5B inh: inactive
